High-throughput results (PubChem)
DAX1 inh-1 – inhibitors of human orphan nuclear receptor DAX1 (NR0B1); AID 504766; HEK293 Gal4-DAX1 luciferase reporter, luminescence; P51843; inhibition, % at 6.75 µM; 0.99% of 340,000 active;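 active = inhibition above the mean over all tested compounds plus 3 SD, cut at about 4.2% in these data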;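 note: 0% = DAX1-transfected cells with DMSO and 100% = empty-vector control cells with DMSO; inhibition shows as a rise in luminescence from relieved DAX1 repression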
Target sequence (P51843 207-470 limits assumed): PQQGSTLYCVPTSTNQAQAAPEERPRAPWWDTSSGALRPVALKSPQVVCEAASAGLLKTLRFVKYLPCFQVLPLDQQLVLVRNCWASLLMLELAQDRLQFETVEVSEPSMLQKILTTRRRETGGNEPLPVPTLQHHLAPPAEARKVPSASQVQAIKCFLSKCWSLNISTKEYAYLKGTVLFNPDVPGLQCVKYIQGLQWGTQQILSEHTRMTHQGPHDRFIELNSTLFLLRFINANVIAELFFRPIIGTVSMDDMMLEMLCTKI
hgDAF12 agonist – agonists of H. glycines DAF-12 nuclear receptor; activation, % at 6.8 µM; HEK293 GAL4-hgDAF12 UAS-luciferase reporter, agonist luminescence; normalized to butyrate control; 1.8% of 370,000 active;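 active = activation above a cutoff set at the mean of all screened compounds plus 3 SD, cut at about 10% in these data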;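 note: 0% = DMSO wells and 100% = sodium butyrate wells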
hcDAF-12 act – H. contortus DAF-12 activation, primary screen; HEK293 hcDAF-12 lit1-tk-luc reporter, luminescence; 0% DMSO, 100% Δ7-dafachronic acid; activation, % at 6.8 µM; 1.4% of 370,000 active;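 active = activation above the mean of all tested compounds plus 3 SD, cut at about 5.5% in these data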;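 note: 100% = response to 3 µM Δ7-dafachronic acid high control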
DAX1 inh-2 – blocks DAX1 repression of SF-1 activated StAR promoter; HEK293T StAR-luciferase reporter, SF-1/DAX-1 repression relief; inhibition, % at 6.8 µM; 1.1% of 370,000 active; AID 652010;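 active = inhibition above the mean over all tested compounds plus 3 SD, cut at about 3.6% in these data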;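 note: 0% = DAX-1 cells with DMSO and 100% = cells lacking DAX-1 with DMSO; higher inhibition means more luminescence from relief of DAX-1 repression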
ssDAF-12 act – activators of S. stercoralis DAF-12 nuclear receptor; activation, % at 6.8 µM; 1% of 370,000 active; HEK293 ssDAF-12/GRIP1 lit1-tk-luc reporter, luminescence; % of 3 µM dafachronic acid response; AID 652126;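 active = activation above the mean over all tested compounds plus 3 SD, cut at about 0.9% in these data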;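 note: 0% = DMSO-only wells and 100% = 3 µM delta7-dafachronic acid wells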
DAX1 conf – NR0B1 (human) inhibition, confirmation; 87% of 2,400 active; HEK293T StAR-promoter luciferase reporter, SF-1/DAX-1 repression; inhibition, % at 6.8 µM; shares compounds with DAX1 inh-2;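 active = inhibition above the average of every tested compound plus 3 SD, cut at about 3.8% in these data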;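 note: 0% = DAX-1 cells with DMSO and 100% = no DAX-1 control cells with DMSO; active compounds raise luminescence by relieving repression of the StAR reporter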
Target sequence (P51843 whole entry, looked up): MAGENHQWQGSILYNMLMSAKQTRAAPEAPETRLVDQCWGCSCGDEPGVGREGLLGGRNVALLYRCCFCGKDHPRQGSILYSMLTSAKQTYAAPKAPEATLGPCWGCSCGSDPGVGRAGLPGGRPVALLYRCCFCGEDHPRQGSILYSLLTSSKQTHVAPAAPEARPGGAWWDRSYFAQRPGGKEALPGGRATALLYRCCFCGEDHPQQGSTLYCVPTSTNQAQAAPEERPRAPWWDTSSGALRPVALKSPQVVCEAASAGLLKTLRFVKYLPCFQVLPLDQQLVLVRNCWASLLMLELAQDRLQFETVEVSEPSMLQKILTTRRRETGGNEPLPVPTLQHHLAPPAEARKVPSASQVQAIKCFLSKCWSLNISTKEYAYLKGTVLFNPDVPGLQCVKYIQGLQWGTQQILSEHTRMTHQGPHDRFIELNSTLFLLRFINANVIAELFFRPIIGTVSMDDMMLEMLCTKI
SF1 AF2mut Luc – counter-screen for DAX1 inhibitors: nonselective inhibitors with SF-1 AF2 mutant | 78% of 2,400 active | AID 652136 | HEK293 StAR-luciferase, luminescence | inhibition, % at 6.8 µM | shares compounds with DAX1 inh-2;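 active = inhibition above the mean of all tested compounds plus 3 SD, cut at about 3% in these data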;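 note: 0% = DAX-1 transfected cells with DMSO and 100% = cells without DAX-1 with DMSO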
Starred values were filed as active, the others as inactive; . = not tested or not shown. Only some compounds are listed: those with a hit (about 4.1% of all), similar ones and a draw of the others.

SMILES | DAX1 inh-1 | hgDAF12 agonist | hcDAF-12 act | DAX1 inh-2 | ssDAF-12 act | DAX1 conf | SF1 AF2mut Luc
O=C1c2ccccc2C(c2nnnn2Cc2ccccc2)N1CCc1ccccc1F (centres undefined) | . | 11.1* | 5.1 | 9.2* | -0.3 | -3.6 | -0.6
Cc1ccsc1C(=O)NCCc1c[nH]c2ccccc12 | 1.8 | 8.4 | 0.8 | 4.6* | 0.6 | 5.9* | 2.9*
COc1cccc(NC(=O)Cc2nnc(SCC(=O)NC3=NCCS3)n2C)c1 | 1.5 | 2.3 | -0.9 | 0.1 | -1.2 | . | .
Cc1ccc(OCc2csc(N)n2)cc1 | 1.0 | 7.2 | 1.3 | 5.1* | -0.6 | 3.0 | 2.0
COc1ccc(C(C)(C)C)cc1N1C(=O)[C@@H]2CSCCS(=O)(=O)N2C1=O | . | -1.2 | 0.3 | -0.7 | 0.3 | . | .
C/C(=N/NC(=O)c1ccncc1)c1ccc(NC(=O)c2ccc(Cl)cc2Cl)cc1 | 1.8 | 6.0 | 2.5 | 5.3* | 0.0 | 3.1 | 0.1
Cc1cc(NC(=O)c2nn(C)c(C)c2Br)no1 | 0.4 | 2.2 | 2.6 | 4.6* | -0.5 | 4.6* | 5.2*
Cc1cc2oc(C(=O)Nc3nonc3C)c(C)c2cc1C | 1.6 | 8.4 | 3.7 | 7.8* | -0.7 | 13.4* | 7.2*
CC(C)(c1ccccc1)c1ccc(OCc2ccc(C(=O)O)o2)cc1 | 2.4 | 9.4 | 4.0 | 11.1* | 0.4 | 5.3* | 4.9*
O=C(Nc1ccc(-c2nc3ccccc3[nH]2)cc1)C1CCCO1 (centres undefined) | -1.0 | 13.1* | 5.4 | 7.7* | 0.0 | 15.3* | 8.9*
CCn1c2ccccc2c2nnc(SCCN3CCOCC3)nc21 | -1.4 | 0.6 | -1.7 | -0.5 | -0.9 | . | .
CC(C)C(=O)Nc1ccc(-c2nc3cccnc3o2)cc1 | -0.2 | 12.8* | 5.9* | 4.5* | -0.1 | 12.1* | 4.1*
Nc1c(C(=O)c2ccc(Br)s2)oc2ccccc12 | 0.0 | 3.6 | 3.5 | 0.4 | 0.1 | . | .
C=CCN1C(=O)[C@@H](CC(=O)N2CCN(C(=O)c3ccco3)CC2)[C@]2(C(=O)OCC)CCCCC/C=C/12 | . | -3.6 | -2.6 | 0.5 | -1.2 | . | .
Cc1ccc(C(=O)NCC(=O)Nc2cc(C)ccn2)cc1 | 1.0 | 5.4 | 3.7 | 4.8* | -0.1 | 6.8* | 4.5*
C/C=C/c1ccc2c(c1)O[C@@H](CN(C)C(=O)c1ccc(F)cc1)[C@@H](C)CN([C@H](C)CO)S2(=O)=O | 1.0 | -2.1 | -2.4 | 4.8* | -1.4 | -1.1 | 4.4*
COC(=O)c1ccc(NC(=O)c2ccc3nccnc3c2)cc1 | -0.5 | 2.9 | -2.6 | -0.3 | -1.1 | . | .
CCCc1ccc2oc(C(=O)NCc3nnc(C)o3)c(C)c2c1 | 0.5 | 11.7* | 6.2* | 5.1* | -0.4 | 7.3* | 5.1*
Cc1ccc(S(=O)(=O)N(Cc2ccccc2F)C(=O)N2CCN(C)CC2)cc1 | 1.4 | 0.8 | -0.4 | 5.0* | -1.0 | 1.8 | 0.8
COc1cccc(NC(=O)N2CC[C@@H]3[C@H]2c2cc(-c4cccc(C#N)c4)ccc2N(C)[C@@H]3CO)c1 | . | -3.0 | -3.5 | -2.7 | -1.9 | . | .
Cc1cc(NC(=O)NC(=O)c2ccccc2F)no1 | 1.3 | 4.0 | 3.6 | 5.2* | 0.8 | 8.7* | 2.5
CCOc1ccc(C(=O)Nc2nnc(SCC(=O)NCC3CCCO3)s2)cc1 (centres undefined) | -2.6 | 7.1 | 6.1* | 5.4* | -0.2 | 4.2* | 2.1
COc1ccc(NC2=C(NC(C)=O)C(=O)c3ccccc3C2=O)cc1 | -0.6 | -0.1 | -0.8 | -0.9 | -0.7 | . | .
Clc1cccc(-c2cc3nc4c(c(NCc5ccco5)n3n2)CCCC4)c1 | 0.7 | 7.9 | 2.2 | 4.5* | -1.0 | 12.1* | 4.8*
O=C(CSc1ccccc1)NC1CCCCN(Cc2ccc(Cl)cc2)C1=O (centres undefined) | . | -0.8 | -0.8 | -0.8 | -1.7 | . | .
SMILES | DAX1 inh-1 | hgDAF12 agonist | hcDAF-12 act | DAX1 inh-2 | ssDAF-12 act | DAX1 conf | SF1 AF2mut Luc
Nc1c(C(=O)N2CCN(c3ccccc3)CC2)nnn1Cc1ccc(Cl)cc1 | . | 0.9 | -3.4 | -1.5 | -1.5 | . | .
Clc1nc2c(-c3ccccc3)nnn2c2ccccc12 | 0.6 | 3.9 | 3.9 | 0.9 | -0.2 | . | .
Cc1cccc(Cn2cc(CN3CC(N(C)CCOC(=O)c4cc(C)cc(C)c4)CS3(=O)=O)nn2)c1 (centres undefined) | . | -1.0 | -1.4 | -0.7 | -1.8 | . | .
COC(=O)[C@]12C[C@H](CC(=O)N3CCCC3)C(=O)N(Cc3ccco3)C1=C[C@H](C(C)C)O[C@@H]2C1CC1 | . | -2.9 | 2.3 | -0.3 | -1.5 | . | .
COC(=O)[C@]12CCCCC=C1N(Cc1ccc(OC)cc1)C(=O)[C@@H]2CC(=O)NCC1CCCCC1 | . | -0.7 | -4.7 | -0.2 | -1.5 | . | .
c1nc(NC[C@@H]2CCCO2)c2cc(-c3ccc4c(c3)OCO4)ccc2n1 | . | 5.9 | 0.2 | . | -1.4 | . | .
Cc1ccnc(NC(=O)c2ccc(C(=O)c3ccccc3)cc2)c1 | -2.8 | 9.1 | 3.5 | 9.1* | -0.6 | 11.1* | 3.2*
Nn1c(SCc2cccc3ccccc23)nnc1-c1cc(-c2ccc(F)cc2)n[nH]1 | . | 3.3 | -2.8 | -2.4 | -1.3 | . | .
O=C(NCCc1ccccc1)C1=COCCO1 | 1.1 | 8.4 | 4.1 | 7.8* | -0.9 | 8.7* | 6.5*
Cc1cc(NS(=O)(=O)c2ccc(NC(=O)CSc3nc4sc(C)c(C)c4c(=O)n3Cc3ccco3)cc2)nc(C)n1 | . | -2.3 | -2.2 | 1.2 | -0.2 | . | .
CCN(CC)C(=O)CC[C@H]1CC[C@]2(CCCN(Cc3cccs3)C2)O1 | . | -0.1 | -1.2 | -0.2 | -1.3 | . | .
Cc1cccn2c(=O)c(C(=O)NC3CCCCC3)c(O)nc12 | 0.4 | 0.1 | -1.0 | -0.2 | -1.2 | . | .
CC(C)C[C@@H]1COc2cc(Br)ccc2S(=O)(=O)N1Cc1cn(Cc2ccc(F)cc2)nn1 | . | 1.3 | -1.6 | 1.4 | -1.1 | . | .
O=C(N/N=C/c1cc([N+](=O)[O-])ccc1O)c1ccc2c(c1)OCCO2 | -0.9 | 0.5 | -0.8 | 0.4 | -1.9 | . | .
CCOC(=O)c1c(C)[nH]c(N=Nc2cccc(C)c2)c1C | 2.2 | 9.6 | 2.4 | 4.6* | 0.8 | 8.8* | 3.9*
CCOc1ccc(NC(=O)c2ccc3c(c2)N(C)CCS3)cc1 | 2.5 | 9.6 | 0.8 | 5.0* | -1.3 | 5.0* | 2.5
O=C(Nc1ccc2c(c1)nc1n2CCSC1)c1ccccc1 | -0.9 | 11.6* | 2.3 | 5.9* | 0.0 | 12.6* | 8.6*
Cc1ccc(NC(=O)COc2ccc3c(c2)CCC3)nc1 | 3.5 | 10.6* | 0.2 | 5.1* | -0.2 | 8.4* | 3.5*
Cc1cc(NC(=O)CSc2ccc(-c3ccc(Br)cc3)nn2)no1 | 0.9 | 7.0 | 2.7 | 5.3* | -0.2 | -0.2 | -0.5
O=[N+]([O-])c1cc(S(=O)(=O)NCc2ccco2)ccc1NN=Cc1ccccn1 | . | 1.2 | -1.7 | -0.1 | -1.1 | . | .
